Measured values reported in PubChem BioAssay AID1159580 (chemical genetic matrix, 2015).
Among all 5,500 compounds or so, about 2,000 (36%) were called active. About 18% were inconclusive and are not listed. No stated cut-off is given here; in the data, active means normalized growth mostly below about 0.91 (no sharp cut-off); inconclusive means no clear call, values can overlap the other calls; inactive means mostly above about 0.92. This is one part of the list.

Assay: chemical genetic growth profiling, strain panel (AID 1159580);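 further: tested at 20 µM; growth read once vehicle control cultures reached saturation at 30 °C; 1 = growth at the plate median or of vehicle wells; lower values mean less growth of the strain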
Conditions: growth OD

Measured: normalized growth

CCCC(=O)O[C@]1(C(=O)CO)CCC2[C@@H]3CCC4=CC(=O)CC[C@]4(C)C3[C@@H](O)C[C@@]21C (stereo not given in full)
inactive: S. cerevisiae deletion strains, locus YJR066W, strain TOR1, active compounds read low 0.99 | S. cerevisiae deletion strains, locus YKL009W, strain mrt4, active compounds read low 0.958 | S. cerevisiae deletion strains, locus YKL068W, active compounds read low 1.02 | S. cerevisiae deletion strains, locus YKL085W, strain MDH1 (second series), active compounds read low 1.01 | S. cerevisiae deletion strains, locus YKL085W, strain MDH1, active compounds read low 1.01 | S. cerevisiae deletion strains, locus YKL160W, strain elf1, active compounds read low 1.01 | S. cerevisiae deletion strains, locus YKL190W, strain CNB1, active compounds read low 1 | S. cerevisiae deletion strains, locus YKR001C, strain vps1, active compounds read low 0.982 | S. cerevisiae deletion strains, locus YKR026C, strain gcn3, active compounds read low 1.01 | S. cerevisiae deletion strains, locus YKR091W, strain srl3, active compounds read low 1 | S. cerevisiae deletion strains, locus YLL001W, strain dnm1, active compounds read low 1.01 | S. cerevisiae deletion strains, locus YLL026W, active compounds read low 1 | S. cerevisiae deletion strains, locus YLL041C, strain sdh2, active compounds read low 1 | S. cerevisiae deletion strains, locus YLR027C, strain aat2, active compounds read low 1 | S. cerevisiae deletion strains, locus YLR039C, strain RIC1, active compounds read low 0.988 | S. cerevisiae deletion strains, locus YLR058C, strain SHM2, active compounds read low 1.01 | S. cerevisiae deletion strains, locus YLR102C, strain apc9, active compounds read low 0.985 | S. cerevisiae deletion strains, locus YLR113W, strain HOG1, active compounds read low 1.07 | S. cerevisiae deletion strains, locus YLR221C, strain rsa3, active compounds read low 1.01 | S. cerevisiae deletion strains, locus YLR258W, strain gsy2, active compounds read low 1.01 | S. cerevisiae deletion strains, locus YLR262C, strain YPT6 (second series), active compounds read low 1.01 | S. cerevisiae deletion strains, locus YLR262C, strain YPT6, active compounds read low 1.01 | S. cerevisiae deletion strains, locus YLR268W, strain sec22, active compounds read low 0.988 | S. cerevisiae deletion strains, locus YLR320W, strain mms22, active compounds read low 1.02 | S. cerevisiae deletion strains, locus YLR330W, strain CHS5, active compounds read low 1.01 | S. cerevisiae deletion strains, locus YLR342W, strain FKS1 (second series), active compounds read low 0.996 | S. cerevisiae deletion strains, locus YLR342W, strain FKS1, active compounds read low 1.02 | S. cerevisiae deletion strains, locus YLR357W, strain rsc2, active compounds read low 1 | S. cerevisiae deletion strains, locus YLR370C, strain arc18, active compounds read low 1.01 | S. cerevisiae deletion strains, locus YLR371W, strain rom2, active compounds read low 0.996 | S. cerevisiae deletion strains, locus YLR384C, strain iki3, active compounds read low 1.01 | S. cerevisiae deletion strains, locus YLR418C, strain cdc73, active compounds read low 0.934 | S. cerevisiae deletion strains, locus YML016C, strain PPZ1, active compounds read low 1.01 | S. cerevisiae deletion strains, locus YML032C, strain rad52, active compounds read low 0.948 | S. cerevisiae deletion strains, locus YML120C, strain ndi1, active compounds read low 0.992 | S. cerevisiae deletion strains, locus YML124C, strain tub3, active compounds read low 0.996 | S. cerevisiae deletion strains, locus YMR058W, strain fet3, active compounds read low 1.01 | S. cerevisiae deletion strains, locus YMR078C, strain ctf18, active compounds read low 0.984 | S. cerevisiae deletion strains, locus YMR125W, strain sto1, active compounds read low 1.02 | S. cerevisiae deletion strains, locus YMR129W, active compounds read low 1.01 | S. cerevisiae deletion strains, locus YMR205C, strain PFK2, active compounds read low 1.02 | S. cerevisiae deletion strains, locus YMR223W, strain ubp8, active compounds read low 0.951 | S. cerevisiae deletion strains, locus YMR231W, strain pep5, active compounds read low 1.01 | S. cerevisiae deletion strains, locus YMR263W, strain SAP30, active compounds read low 1.01 | S. cerevisiae deletion strains, locus YMR307W, strain GAS1, active compounds read low 0.999 | S. cerevisiae deletion strains, locus YNL067W, strain RPL9B, active compounds read low 1.01 | S. cerevisiae deletion strains, locus YNL071W, strain lat1, active compounds read low 1 | S. cerevisiae deletion strains, locus YNL128W, strain TEP1, active compounds read low 0.994 | S. cerevisiae deletion strains, locus YNL153C, strain GIM3, active compounds read low 1.02 | S. cerevisiae deletion strains, locus YNL183C, strain NPR1, active compounds read low 0.995 | S. cerevisiae deletion strains, locus YNL209W, strain ssb2, active compounds read low 1 | S. cerevisiae deletion strains, locus YNL233W, strain BNI4, active compounds read low 1.02 | S. cerevisiae deletion strains, locus YNL248C, strain rpa49, active compounds read low 1.02 | S. cerevisiae deletion strains, locus YNL250W, strain rad50, active compounds read low 0.983 | S. cerevisiae deletion strains, locus YNL271C, strain bni1, active compounds read low 0.992 | S. cerevisiae deletion strains, locus YNL298W, strain CLA4, active compounds read low 0.972 | S. cerevisiae deletion strains, locus YNL307C, strain MCK1, active compounds read low 0.982 | S. cerevisiae deletion strains, locus YNL322C, strain KRE1 (second series), active compounds read low 1.01 | S. cerevisiae deletion strains, locus YNR049C, strain mso1, active compounds read low 1.01 | S. cerevisiae deletion strains, locus YNR052C, strain pop2, active compounds read low 0.975 | S. cerevisiae deletion strains, locus YOL006C, strain TOP1, active compounds read low 1.06 | S. cerevisiae deletion strains, locus YOL012C, strain htz1 1.05 | S. cerevisiae deletion strains, locus YOL147C, strain pex11, active compounds read low 0.982 | S. cerevisiae deletion strains, locus YOR001W, strain rrp6, active compounds read low 1.02 | S. cerevisiae deletion strains, locus YOR061W, strain CKA2, active compounds read low 1.01 | S. cerevisiae deletion strains, locus YOR069W, strain VPS5, active compounds read low 1 | S. cerevisiae deletion strains, locus YOR070C, strain gyp1, active compounds read low 1 | S. cerevisiae deletion strains, locus YOR080W, strain dia2, active compounds read low 0.997 | S. cerevisiae deletion strains, locus YOR083W, strain WHI5, active compounds read low 1 | S. cerevisiae deletion strains, locus YOR106W, strain vam3, active compounds read low 1 | S. cerevisiae deletion strains, locus YOR136W, strain idh2, active compounds read low 0.983 | S. cerevisiae deletion strains, locus YOR144C, strain elg1, active compounds read low 0.977 | S. cerevisiae deletion strains, locus YOR184W, strain ser1, active compounds read low 0.963 | S. cerevisiae deletion strains, locus YOR231W, strain MKK1, active compounds read low 1.09 | S. cerevisiae deletion strains, locus YOR265W, strain rbl2, active compounds read low 1 | S. cerevisiae deletion strains, locus YOR270C, strain vph1, active compounds read low 1.01 | S. cerevisiae deletion strains, locus YOR290C, strain snf2, active compounds read low 1 | S. cerevisiae deletion strains, locus YOR316C, strain cot1, active compounds read low 0.994 | S. cerevisiae deletion strains, locus YPL051W, strain arl3, active compounds read low 1 | S. cerevisiae deletion strains, locus YPL055C, strain LGE1, active compounds read low 1.04 | S. cerevisiae deletion strains, locus YPL078C, strain atp4, active compounds read low 1.01 | S. cerevisiae deletion strains, locus YPL106C, strain sse1, active compounds read low 1.02 | S. cerevisiae deletion strains, locus YPL240C, strain hsp82, active compounds read low 1 | S. cerevisiae deletion strains, locus YPL256C, strain CLN2, active compounds read low 1.05 | S. cerevisiae deletion strains, locus YPR119W, strain clb2, active compounds read low 0.993 | S. cerevisiae deletion strains, locus YPR141C, strain kar3, active compounds read low 1.01 | S. cerevisiae deletion strains, locus YPR163C, strain tif3, active compounds read low 1.01 | S. cerevisiae deletion strains, locus YPR167C, strain met16, active compounds read low 0.99 | S. cerevisiae deletion strains, strain wtn01, active compounds read low 0.961 | S. cerevisiae strains, strain wild type, active compounds read low 1.01
